In the library only some 21% were active in any assay of this set; here they are far more common.
RORg inh = ROR gamma (mouse) transcription inhibition | P51450 | Potency, µM (series often up to 53.6 µM), for inactives: top-dose activity change, negative = inhibition, most hits filed as inhibitors | actives 5.4% (n = 310,000) | AID 2551 | Drosophila S2 Gal4-RORgamma UAS-luciferase reporter, 20 h; note: potency is the fitted concentration of half-maximal effect; nearly all actives have a fitted effect of over 60% in size
Target sequence (P51450 whole entry, looked up, the tested form may be a part): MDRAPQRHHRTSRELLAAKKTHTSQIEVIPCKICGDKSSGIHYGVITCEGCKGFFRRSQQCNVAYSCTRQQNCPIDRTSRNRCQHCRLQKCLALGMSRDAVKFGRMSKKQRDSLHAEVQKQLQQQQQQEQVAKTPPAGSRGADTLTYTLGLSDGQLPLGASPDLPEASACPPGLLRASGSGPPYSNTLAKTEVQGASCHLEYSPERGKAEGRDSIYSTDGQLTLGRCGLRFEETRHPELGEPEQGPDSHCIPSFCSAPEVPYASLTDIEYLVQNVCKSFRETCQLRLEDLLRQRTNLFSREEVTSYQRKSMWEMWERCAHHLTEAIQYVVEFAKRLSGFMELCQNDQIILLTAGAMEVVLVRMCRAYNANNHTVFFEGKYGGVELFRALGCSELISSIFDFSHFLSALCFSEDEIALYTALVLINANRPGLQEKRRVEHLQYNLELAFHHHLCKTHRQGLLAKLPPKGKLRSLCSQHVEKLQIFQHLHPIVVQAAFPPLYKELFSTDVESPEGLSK
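Read-out: Photinus luciferase luminescence; inhibitors lower reporter signal. Insect Schneider cells with Gal4-ROR gamma fusion under metallothionein promoter, UAS reporter; 700 uM final copper sulfate induction, 20 hr, ambient temperature.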
IL-1B inflam inh = blocks inflammasome-driven IL-1 beta release | activity change, % at 57.5 µM | actives 4.7% (n = 360,000) | AID 743279 | THP-1 LPS/ATP IL-1B secretion, AlphaLISA, 16 h; hits give low values; in the data active = activity change below about -50%; inconclusive = mostly about -30% to -49%
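THP-1 cells pretreated 1 hr with compounds (up to 57.5 uM final), then stimulated with LPS (250 ng/mL final) plus ATP (1.25 mM final); secreted IL-1B measured by AlphaLISA after 16 hr, decreased signal indicating inhibition.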
VP16 counter = inhibits Gal4-VP16 luciferase reporter, ROR gamma counter-screen; actives 3.5% (n = 310,000); Potency, µM (doses to about 53.6 µM), without a hit: top-dose activity, negative = inhibition, actives largely listed as inhibitors; Drosophila S2 Gal4-VP16 UAS-luciferase, luminescence, 20 h; AID 2546;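 note: Gal4-VP16 expression switched on by copper sulfate through the metallothionein promoter; potency is the fitted concentration of half-maximal effect; nearly all actives have a fitted effect of over 50% in size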
ELG1 repair inh = ELG1-dependent DNA repair inhibition; Potency, µM (doses to about 46.1 µM), for the others: top-dose activity change, negative = inhibition, actives largely listed as inhibitors; actives 2.3% (n = 330,000); HEK293T ELG1-luciferase reporter, luminescence, 16 h; DNA damage induced by 5-fluorouridine; note: potency is the fitted concentration of half-maximal effect; nearly all actives have a fitted effect of over 55% in size
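DMSO vehicle served as the neutral condition. Each well held 2,000 cells given 5-fluorouridine plus compound; after 16 hr at 37 °C/5% CO2, ONE-Glo was added and luciferase measured 30 min later.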
TDP1 cell noCPT = qHTS for Inhibitors of human tyrosyl-DNA phosphodiesterase 1 (TDP1): qHTS in cells in absence of CPT | DT40 Tdp1-/- hTDP1 cells, no CPT, ATP luminescence, 48 h | Potency, µM (series often up to 46.2 µM), for inactives: top-dose activity change, negative = growth inhibition, hits mostly inhibitors | actives 15% (n = 420,000); note: potency is the fitted concentration of half-maximal effect; nearly all actives have a fitted effect of over 55% in size
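Luminescent ATP content (CellTiter-Glo) served as the growth readout. Knockout chicken DT40 cells expressing human TDP1 were exposed to compounds without camptothecin for a minimum 48 hr at 37 °C.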
DT40 TDP1 CPT = DT40-hTDP1 cell growth loss with CPT | chicken DT40 Tdp1-/-;hTDP1 cells + 20 nM CPT, ATP luminescence, 48 h | Potency, µM (top dose mostly 46.2 µM), without a hit: top-dose activity change, negative = growth inhibition, usual class: inhibitors | actives 12% (n = 420,000) | AID 686979; note: potency is the fitted concentration of half-maximal effect; nearly all actives have a fitted effect of over 55% in size
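Chicken DT40 Tdp1-/- cells complemented with human TDP1, 400 cells/well, exposed to compounds plus 20 nM camptothecin for at least 48 h at 37 C; viability read as ATP content by CellTiter-Glo luminescence.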
An asterisk follows results filed as active; ? = inconclusive; / = no result given; [ ] = another dose, or the depositor's remark. Unless noted, calls come from the whole dose curve; as a rule, active = well fitted curve in the direction sought with a large enough effect; inconclusive = small, poorly fitted or top-dose-only effect, or another doubt; inactive = no such curve, though single readings can be large; an effect the other way counts as inactive or inconclusive. % is set by controls: 0 for no effect and ±100 for the full control effect.

SMILES | RORg inh | IL-1B inflam inh | VP16 counter | ELG1 repair inh | TDP1 cell noCPT | DT40 TDP1 CPT
CCC(C)Nc1nc2ccccc2n2c(C)nnc12 (stereo unspecified) | -27% | -22 | 7% | ? | -21% | -19%
NS(=O)(=O)c1ccc(CCNC(=O)c2cccc3ccccc23)cc1 | -21% | -8 | 6% | 9% | -7% | -14%
CCN(CC)S(=O)(=O)c1cccc(-c2nnc(SCc3nc4ccccc4s3)o2)c1 | 45% | -26 | 14% | ? | 21µM* | ?
O=C(C[C@H]1C[C@H](C(=O)N2CCCCC2)[C@@]2(CCc3ccccc3)c3[nH]c4cc(-c5ccco5)ccc4c3CCN2C1=O)NCCC1=CCCCC1 | / | -13 | / | 12% | 18µM* | ?
COc1ccc(NC(=O)n2ncc3c(C)cccc32)cc1 | ? | 11 | 2.5µM* | ? | -15% | -29%
COc1ccc(O[C@H]2C=C[C@@H](c3ccccc3)O[C@H]2COC(=O)CC/C(C)=N\O[C@@H](C)CN2CCCc3nc(C)c(C)cc32)cc1 | -11%[10 µM] | / | 3%[10 µM] | / | / | /
O=C(NC1CCCCC1)c1ccc(CSc2nc3cccnc3n2Cc2cccc(F)c2)cc1 | / | / | / | / | 5.2µM* | 10µM*
Cc1cccc(C)c1NC(=O)C(c1ccc(C#N)cc1)n1c(=O)c(-c2ccccc2)nc2ccccc21 (stereo unspecified) | / | -50* | / | / | ? | -5%
O=[N+]([O-])c1cc(CN2CCOCC2)c2cccnc2c1O | 3% | 16 | 4% | -11% | ? | ?
CCCCn1c(=N)n(CC(O)COc2ccc(C)cc2)c2ccccc21 (stereo unspecified) | 20% | -73* | -6% | ? | 4.1µM* | 6.5µM*
CN1CCN(/N=C/c2c3ccccc3c(Cl)c3ccccc23)CC1 | ? | -74* | -2% | 2% | ? | ?
CCN(CC)CCn1nc(C)nc1-c1ccccc1O | -12% | 0 | -5% | 9% | -8% | -7%
COc1ccc2c(=O)c3c(=O)n(Cc4ccco4)c(C(C)C)nc3oc2c1 | ? | -7 | -7% | -2% | -23% | 3%
COc1ccc(NC(=O)CN(C)C(=O)c2cn(-c3ccccc3)nc2-c2ccc(F)cc2)cc1 | / | -53* | / | ? | ? | ?
CCOc1ccc(S(=O)(=O)Nc2cccc(-c3ccc(OCC)nn3)c2)cc1 | / | / | / | / | 16µM* | 12µM*
CN1c2ccc(Cl)cc2-c2nc(SCC(=O)NCc3ccc(F)cc3)ncc2S1(=O)=O | / | / | / | / | -10% | -18%
COc1ccc(C)cc1NC(=O)N1CCCn2nc(C)cc21 | / | / | / | / | -28% | ?
CC(C)(CO)NCc1c(OCc2ccc(Cl)cc2)ccc2ccccc12 | -18% | -106* | -12% | -5% | ? | ?
NNC(=O)CSc1cccc2cccnc12 | 23% | -27 | -20% | -9% | 3% | 4%
COCCn1c(SCC(=O)N2CCCc3ccccc32)nc2c(c1=O)SC(C)C2 (stereo unspecified) | -3% | -24 | 0% | -10% | ? | ?
O=C(c1ccc(Cl)c(Cl)c1)N1CCC(=O)N(C(COCc2cccc(Cl)c2)Cc2ccccc2)CC1 (stereo unspecified) | ? | -68* | -12% | ? | ? | ?
COc1ccc(Br)cc1/C=N/NS(=O)(=O)c1ccccc1 | / | 75 | / | / | 7.3µM* | 18µM*
COc1ccc2cc1Oc1cc3c(cc1OC)CC[N+](C)(C)[C@H]3Cc1ccc(cc1)Oc1c(OC)c(OC)cc3c1[C@@H](C2)[N+](C)(C)CC3 | / | / | / | / | ? | 17%
S=C(NCc1ccc(Cl)cc1Cl)Nc1ccccc1 | 7.1µM* | -1 | 6.3µM* | -23% | ? | ?
Cc1ccc(OCC(=O)Nc2nc(-c3ccccn3)cs2)c(C)c1 | / | 45 | / | 8% | ? | ?
SMILES | RORg inh | IL-1B inflam inh | VP16 counter | ELG1 repair inh | TDP1 cell noCPT | DT40 TDP1 CPT
COC(=O)[C@@H]1C[C@H]1[C@@H](NC(=O)c1ccc(Br)cc1)c1ccccc1 | -28% | / | 24% | / | / | /
Cc1ccc(NC(=O)C2CCN(C(=O)OC(C)(C)C)CC2)cc1S(=O)(=O)N1CCCCC1 | / | -5 | / | ? | -51% | ?
Cc1ccnc(NC(=S)NC(=O)c2cccs2)c1 | 2.2µM* | -10 | 4µM* | ? | -19% | ?
CCN(CC)c1ccc(-c2nnc(SCC(=O)Nc3ccccc3C#N)n2-c2ccccc2)cc1 | 18µM* | -4 | -25% | ? | 18µM* | 18µM*
COc1cc2c(cc1OC)C1O[C@](c3ccsc3)(C2)OC2=C1C(=O)OC1(CCCCC1)C2 | -5%[10 µM] | / | ? | / | / | /
CC(=O)c1c(N2CCN(Cc3ccccc3)CC2)nc(=S)n(Cc2ccccc2)c1C | -10% | 6 | ? | -27% | 16µM* | 16µM*
COc1ccc(OCc2nc3c4c(-c5ccc(OC)cc5)c(-c5ccc(OC)cc5)oc4ncn3n2)cc1 | / | / | / | / | 3% | -8%
Nc1[nH]c(C(=O)c2ccccc2)c(-c2ccc(Cl)cc2Cl)c1C(=O)NCCc1c[nH]c2ccccc12 | / | -17 | / | / | ? | ?
O=C(COC(=O)c1ccc(S(=O)(=O)N2CCCCC2)cc1)NCc1ccccc1 | / | 8 | / | -2% | -25% | -6%
CC(=O)N1CCc2cc(S(=O)(=O)NC(Cc3ccccc3)C(=O)O)ccc21 (stereo unspecified) | -10% | -6 | 0% | 27% | 2% | -10%
Cc1nnc(C)n1/N=C/c1cccn1C | 20% | -1 | 2% | 28% | ? | ?
O=C(NCc1ccccn1)c1ccc(Cn2c(=S)[nH]c3ccc(Br)cc3c2=O)cc1 | -2% | 12 | -2% | -1% | 6.5µM* | ?
COc1ccc(Cn2c(SCc3ccccc3C)nc3cc(OC)c(OC)cc3c2=N)cc1 | ? | / | 22µM* | ? | / | /
CCOC(=O)[C@@H]1[C@H]2COc3ccc(Br)cc3[C@H]2N2C(=O)N(c3ccc(Br)cc3)C(=O)[C@]12C | 3% | 8 | -12% | 1% | ? | ?
COc1ccc(S(=O)(=O)Nc2ccc(-c3ccc4nnc(C)n4n3)cc2)c(OC)c1 | / | -23 | / | ? | ? | ?
CCOC(=O)c1ccc(NC(=O)c2c(NCc3cc(OC)c(OC)cc3OC)sc3c2CCCC3)cc1 | / | / | / | / | ? | 23µM*
